Potency data for 40 molecules are collected here from PubChem BioAssay (NCATS).

Inconclusive results are not listed. Activity calls are given as the source filed them. Calls follow the shape of the full dose curve.
Potency is read from the fitted curve at half-maximal effect.

This test is described as follows: Cell Viability - SK-N-SH (AID 435).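 Also: compound exposure lasted 40 h at 37 °C.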 Conditions: SK-N-SH neuroblastoma cell viability qHTS. The text has this:
NIH Chemical Genomics Center [NCGC]
NIH Molecular Libraries Screening Centers Network [MLSCN]
National Institutes of Environmental Health Sciences [NIEHS]
National Toxicology Program [NTP]
We have developed a 1536-well cell-based assay for quantitative high throughput screening (qHTS) against a number of cell lines to determine in vitro cytotoxicity of small molecules. This particular assay uses the SK-N-SH cell line which is derived from human neuroblastoma.
NCGC Assay Protocol Summary:
The CellTiter-Glo luminescent cell viability assay (Promega) is a homogeneous method to measure the number of viable cells in culture. The end point readout of this assay is based on quantitation of intracellular ATP, an indicator of metabolic activity, using the luciferase reaction. Luciferase catalyzes the oxidation of beetle Luciferin to oxyluciferin and light in the presence of ATP. The luminescent signal is proportional to amount of ATP present.
Using the CellTiter-Glo luminescent cell viability assay, the amount of cellular ATP was measured in the SK-N-SH cell line with complete culture medium following compound treatment for 40 hours. The assay was performed in opaque white Kalypsys 1536-well plates. In the screen, tamoxifen and doxorubicin were used as positive controls. Library compounds were measured for their ability to cause acute toxicity in the cell line, as reflected by a decrease in intracellular ATP levels, in a concentration-dependent manner. Data were normalized to the controls for basal activity (DMSO only) and 100% inhibition (100 uM tamoxifen). AC50 values were determined from concentration-response data modeled with the standard Hill equation.
qHTS protocol fo CellTiter Glo SK-N-SH cellular assay
[Step] [Parameter] [Value] [Description]
1. Reagent; 5 uL; 1500 SK-N-SH cells/well
2. Time; 5 hr; 37 °C incubation
4. Controls; 23 nL; Tamoxifen 0.34 uM to 100 uM & Doxorubicin 0.02 nM to 100 uM
5. Time; 40 hr; 37 °C incubation
6. Reagent; 5 uL; CellTiter Glo reagent
7. Time; 20 min; Room Temperature
8. Detection; Luminescence; Viewlux plate reader
Keywords: cell viability, cytotoxicity, SK-N-SH cell line, luminescence, NTPHTS, NTPHTS_NCGC, NIEHS, EPA, DSSTox, MLSMR, MLSCN, NIH Roadmap, qHTS, NCGC
On the technique in general: Quantitative high-throughput screening tests each substance at several concentrations.
Consider `C=C(C)C(=O)OCC1CO1` (stereo not given), for which the Potency was > 92 µM (inactive).
Then `N#CCCCl`, with > 92 µM (inactive).
In the case of `CC(O)CCl` (stereo not given), the Potency was > 92 µM (inactive).
Turning to `c1nc[nH]n1`, the Potency is > 92 µM (inactive).
Turning to `C=CCOC(=O)c1ccccc1N`, the Potency was > 92 µM (inactive).
For `C/C=C/c1ccc2c(c1)OCO2`, the Potency is > 92 µM (inactive).
Then `Nc1c(Cl)c(Cl)nc(C(=O)O)c1Cl`, with > 92 µM (inactive); and `O=C1C(Cl)=C(Cl)C(=O)C(Cl)=C1Cl`, with 40.5 µM (active).
For `Cc1ccccc1N`, the Potency is > 92 µM (inactive).
`C=C(Cl)Cl`: the Potency was > 92 µM (inactive).
Then `NC(=S)Nc1ccccc1`, with > 92 µM (inactive); and `C=C(C)C#N`, with > 92 µM (inactive).
Then `O=C(Cl)/C=C/C(=O)Cl`, with > 92 µM (inactive).
Then `CCCCOC(=O)c1ccccc1C(=O)OCCCC`, with > 92 µM (inactive); and `O=S1OCC2C(CO1)C1(Cl)C(Cl)=C(Cl)C2(Cl)C1(Cl)Cl` (stereo not given), with > 92 µM (inactive); and `Cc1cccc([N+](=O)[O-])c1`, with > 92 µM (inactive).
Regarding `CNC(=O)O/N=C/C(C)(C)SC`, the Potency was > 92 µM (inactive).
With `c1ccc2c(c1)CCCC2` the figure was > 92 µM (inactive).
Then `OCC1CO1` (stereo not given), with > 92 µM (inactive); and `CCNc1nc(Cl)nc(NC(C)C)n1`, with > 92 µM (inactive); and `CCCC(=O)Cl`, with > 92 µM (inactive).
As for `Brc1ccccc1`, the Potency was > 92 µM (inactive).
For the molecule `CCCSC(=O)Cl`, the Potency is > 92 µM (inactive).
With `C1CCC2CCCCC2C1` (stereo not given), the Potency was > 92 µM (inactive).
Then `CC(Cl)Cl`, with > 92 µM (inactive); and `ClC(Cl)(Cl)c1ccccc1`, with > 92 µM (inactive).
Take `ClCBr`: the Potency was > 92 µM (inactive).
With `CCN(CC)c1ccccc1` the figure was > 92 µM (inactive); with `Nc1ccc(Br)cc1`, > 92 µM (inactive); with `C=CC(N)=O`, > 92 µM (inactive).
With `Cc1ccc([N+](=O)[O-])cc1C` the figure was > 92 µM (inactive); with `CCCOC(=O)c1ccccc1C(=O)OCCC`, > 92 µM (inactive); with `C=CC(=C)C`, > 92 µM (inactive).
With `COc1ccc(N)cc1` the figure was > 92 µM (inactive); with `CN=C=S`, > 92 µM (inactive).
Regarding `c1ccc(N=Nc2ccccc2)cc1`, the Potency was > 92 µM (inactive).
Then `ClC(Cl)=C(Cl)C(Cl)=C(Cl)Cl`, with > 92 µM (inactive); and `C[C@]12CC[C@H]3[C@@H](CCC4=CC(=O)CC[C@@]43C)[C@@H]1CC[C@@H]2O`, with > 92 µM (inactive).
For the molecule `O=[N+]([O-])c1ccc(Cl)c(Cl)c1`, the Potency is > 92 µM (inactive).
As for `BrCCBr`, the Potency is > 92 µM (inactive).
